Consider 97 molecules from PubChem BioAssay AID1347076 (National Center for Advancing Translational Sciences (NCATS), 2019).

In all, about 400,000 compounds went through this assay and about 13,000 (3.2%) were called active. Where a call stands in place of a potency, no number is given. Another 18% or so got no clear call; they are omitted. Calls come from the whole dose curve; as a rule, active = well fitted cell-killing curve with a large enough effect; inconclusive = small, poorly fitted or top-dose-only effect, or effect the other way; inactive = flat fitted curve, though single readings scatter. The sample as a whole holds a higher share of actives than the screen did.
Potency is the fitted concentration of half-maximal effect.

This assay in a line: qHTS assay for MDR1-selective chemotherapeutics: Primary screen using the drug-selected MDR subline cells KB-V1. Note: nearly all actives have a fitted effect of over 60% in size. As to conditions: KB-V1 MDR cells viability, CellTiter-Glo, 72 h; series mostly up to 46.1 µM. The gist of the method:
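qHTS viability screen in drug-selected KB-V1 MDR cells: 72 h compound treatment at 37 degrees C, ATP luminescence end point.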
On the technique in general: qHTS replaces the single test concentration by a dilution series.
Take `COCCn1c(C)cc(C2=NNC(=Nc3ccc(F)cc3)SC2)c1C`: the Potency is 10.3 µM (active).

Take `COc1c(C)cc(C(O)c2ncc(-c3cccc(C(F)(F)F)c3)[nH]2)cc1C` (configuration not stated): the Potency entry was “inactive”.

In the case of `Cc1onc(-c2ccccc2)c1C(=O)NNC(=S)NC(=O)c1ccc(F)cc1`, the Potency result was “inactive”.

As to `C[C@H]1Cn2cnc(C(=O)N[C@H](C)c3ccccc3)c2C(=O)N1`, the Potency entry is “inactive”.

As to `ClC/C=C/C[n+]1ccccc1Cl`, the Potency entry is “inactive”.

As for `CCOC(=O)Nc1ccc(NC(=O)OCC)cc1`, the Potency entry was “inactive”.

For `Cc1ccccc1N1CCN(CCCOc2ccc3c(C)cc(=O)oc3c2)CC1`, the Potency is 11.2 µM (active).

For the molecule `CN(CC(=O)Nc1ccccc1F)S(=O)(=O)c1ccc2c(c1)c(=O)n(C)c(=O)n2C`, the Potency entry is “inactive”.

In the case of `OC(c1ccc(Cl)c(F)c1)c1ncc(-c2ccccc2Cl)[nH]1` (configuration not stated), the Potency result was “inactive”.

On to `Cc1cccc2cc(CN(Cc3nnnn3Cc3ccccc3)C3CCCC3)c(=O)[nH]c12`, for which the Potency is 20.6 µM (active).

In the case of `COC(=O)C[C@H]1C=C[C@H](NC(=O)c2ccc(F)cc2)[C@@H](CO)O1`, the Potency entry was “inactive”.

`COc1ccc(NC(=O)Cn2c(=O)cc(C)c3c(C)nn(-c4cccc(Cl)c4C)c32)cc1OC`: the Potency entry was “inactive”.

Take `Cc1ccc2nc(N3CCN(C(=O)c4ccco4)CC3)sc2c1`: the Potency entry was “inactive”.

Turning to `CC(C)OC(=O)CC(=O)CC(O)c1cccc([N+](=O)[O-])c1` (configuration not stated), the Potency entry was “inactive”.

As to `CCC(=O)N(CCc1ccccc1)Cc1cc2cc(C)ccc2[nH]c1=O`, the Potency result is “inactive”.

In the case of `COc1ccc(CNC(=O)c2c(C)cc(=O)oc2C)cc1OC`, the Potency result is “inactive”.

For the molecule `Cc1nn(-c2ccccc2)c(-n2cccc2)c1C(=O)O`, the Potency entry was “inactive”.

For `O=C(Cc1ccccc1)NCc1ccc(F)cc1`, the Potency entry is “inactive”.

As for `CCCNC(=O)C1(C)CCCN(Cc2c(C)nn(-c3ccccc3)c2C)C1` (configuration not stated), the Potency entry was “inactive”.

For the molecule `CC(C)C1CC2=C(C(=O)OC(C)(C)O2)C(c2ccc(F)cc2)O1` (configuration not stated), the Potency result is “inactive”.

In the case of `O=C(CSc1oc(-c2ccccc2)nc1S(=O)(=O)c1ccc(Br)cc1)NC1CCCCC1`, the Potency entry is “inactive”.

With `CCNC(=O)C1(C)CCN(Cc2ccc(C(=O)OCC)o2)C1` (configuration not stated), the Potency entry was “inactive”.

In the case of `CN(C)c1ccc(/C=C/c2sc3ccccc3[n+]2C)cc1`, the Potency entry is “inactive”.

Consider `CNC(=O)C1CN(C(=O)c2cccc(S(=O)(=O)N3CCc4ccccc43)c2)c2ccccc2O1` (configuration not stated), for which the Potency result was “inactive”.

In the case of `COc1cc(CN2CCC(C(N)=O)CC2)ccc1OCc1ccccc1`, the Potency result is “inactive”.

`CC(C)c1ccc(CC(=O)N2CCC2(C)C(=O)NS(=O)(=O)c2ccc(C(C)(C)C)cc2)cc1` (configuration not stated): the Potency entry is “inactive”.

For `C/C(CC(=O)NCc1ccc(Cl)cc1)=N\NC(=O)COc1ccc(C)cc1Br`, the Potency is 8.2 µM (active).

Regarding `CCCc1nc2ccccc2c(=O)n1NC(=O)c1c(O)c2ccccc2[nH]c1=O`, the Potency was 7.31 µM (active).

`CCc1ccc(C(CNc2nc(C(F)(F)F)nc3ccccc23)N(C)C)cc1` (configuration not stated): the Potency was 16.4 µM (active).

`CCn1c(SCC(=O)NCC2CCCO2)nc2ccccc21` (configuration not stated): the Potency entry was “inactive”.

For the molecule `c1cc(-c2ccc3[nH]ccc3c2)n2ccnc2c1`, the Potency result was “inactive”.

Consider `O=C(/C=C/[C@H]1O[C@@H](n2ccc(=O)[nH]c2=O)[C@H](O)[C@@H]1O)NCc1ccccn1`, for which the Potency entry is “inactive”.

Turning to `COc1cccc(C(O)c2ncc(-c3ccc4ccccc4c3)[nH]2)c1` (configuration not stated), the Potency result is “inactive”.

`Cc1ccc(CNC(=O)CSc2c3c(nc4cc(Cl)ccc24)CCCC3)cc1`: the Potency result was “inactive”.

As to `CN(C)C1=C2C=CC=CC2/C(=C2/C=Cc3ccccc32)C=C1` (configuration not stated), the Potency entry is “inactive”.

As for `Cc1ccc(NC(=O)c2cc3cc(C)ccc3n2C)cc1`, the Potency entry is “inactive”.

`Cc1ccc(C)c(N2CCN(S(=O)(=O)c3ccc4c(c3)oc(=O)n4C)CC2)c1`: the Potency was 14.6 µM (active).

In the case of `Cc1cn([C@H]2C[C@H](O)[C@@H](CNC(=O)[C@H](N)Cc3cccnc3)O2)c(=O)[nH]c1=O`, the Potency result is “inactive”.

Consider `O=C(NCCN1CCOCC1)c1ccc2c(c1)N(Cc1cccc(Cl)c1)C(=O)c1ccccc1S2(=O)=O`, for which the Potency result was “inactive”.

For `COCCNC(=O)C1CCCN(Cc2ccccc2Cl)CC1` (configuration not stated), the Potency result is “inactive”.

With `Cc1cc2nc(C)n(CCCNC(=O)Nc3ccccc3)c2cc1C`, the Potency is 23.1 µM (active).

Consider `CN(C)c1ccnc2sc(C(=O)c3ccccc3)c(N)c12`, for which the Potency result was “inactive”.

In the case of `COc1cc(NC(=O)C2=C(C)OCCS2)c(Cl)cc1C(=O)NCCCN1CCCC(C)C1` (configuration not stated), the Potency result was “inactive”.

On to `Cc1ccc(C(=O)c2c(NC(=O)c3ccccc3)sc(C)c2C)cc1`, for which the Potency was 9.2 µM (active).

Turning to `O=C(Nc1ccccc1N1CCN(c2ccccc2)CC1)c1cccc(F)c1`, the Potency was 11.6 µM (active).

Consider `CCc1ccc(C2CC(=O)c3c([nH]c(C(=O)OCc4ccc(C)cc4)c3C)C2)cc1` (configuration not stated), for which the Potency entry was “inactive”.

Consider `O=C(CN1CCCCC1)Nc1ccccc1C(=O)NC1CC1`, for which the Potency entry is “inactive”.

`COc1cccc(CC(=O)N2CCCC(CCC(=O)N3CCN(c4ccccn4)CC3)C2)c1` (configuration not stated): the Potency entry was “inactive”.

Consider `Cc1ccc(C)c(NC(=S)NNC(=S)Nc2ccc(C(C)C)cc2)c1`, for which the Potency result was “inactive”.

As to `COc1ccc(-c2c(C)cc3oc(=O)cc(-c4ccccc4)c3c2C)cc1F`, the Potency entry is “inactive”.

Turning to `O=C(COc1ccccc1Cl)N1N=C(c2cccs2)CC1c1ccco1` (configuration not stated), the Potency entry is “inactive”.

Consider `CCOC(=O)C1(C)CCCN(C(=O)c2ccc(F)c(Cl)c2)C1` (configuration not stated), for which the Potency result is “inactive”.

As for `CCN(CC)S(=O)(=O)c1ccc(N(C)Cc2cccc(OC)c2OC)nc1`, the Potency was 6.51 µM (active).

On to `COc1cc(F)ccc1-c1cc(C(=O)NCC2CCCCC2)[nH]n1`, for which the Potency entry is “inactive”.

`CC1CC(=O)Nc2ccccc2N1C(=O)COc1ccc2cc(Br)ccc2c1` (configuration not stated): the Potency is 16.4 µM (active).

Regarding `Cc1ccc(-c2nc3c(C)cc(Br)cn3c2Cc2ccccc2)cc1`, the Potency entry is “inactive”.

On to `COc1ccc2cc(C(=O)NCC3CCCO3)[nH]c2c1` (configuration not stated), for which the Potency result is “inactive”.

Regarding `OCCNc1nc(Nc2ccc(Cl)c(Cl)c2)nc2ccccc12`, the Potency was 9.2 µM (active).

Turning to `COc1ccc(CCNC(=O)COC(=O)Cc2ccccc2F)cc1`, the Potency result is “inactive”.

With `CCC(C)(C)n1nnnc1CN1CCN(c2nc3ccc(C)cc3cc2C#N)CC1`, the Potency was 23.1 µM (active).

`CCc1nn(CCCN2CCN(c3cccc(Cl)c3)CC2)c(=O)n1CCOc1ccccc1`: the Potency is 6.51 µM (active).

`COc1ccc(CCNC(=O)CCCCn2c(=O)c3ccccc3n(Cc3ccccc3C)c2=O)cc1OC`: the Potency result is “inactive”.

Regarding `O=[n+]1c2c(n([O-])c3cc(Br)ccc31)CCC2`, the Potency entry was “inactive”.

For `COc1ccc(S(=O)(=O)N[C@@H]2C=C[C@@H](CC(=O)N3CCc4ccccc4C3)O[C@@H]2CO)cc1`, the Potency result is “inactive”.

Take `CCOC(=O)c1c(NC(=O)CSc2cn(CC)c3ccccc23)sc2c1CCC2`: the Potency entry was “inactive”.

Regarding `CC1=C(C(=O)OCC(C)C)C(c2ccc(OCc3ccccc3)cc2)N2C(=O)CCSC2=N1` (configuration not stated), the Potency result was “inactive”.

For `COc1ccccc1NC(=O)CN(c1ccccc1OC)S(=O)(=O)c1ccccc1`, the Potency result is “inactive”.

Take `CC1=C(C(=O)N(C)C)CC(CC(=O)NCCN2CCOCC2)C(=O)N1Cc1ccccc1` (configuration not stated): the Potency result is “inactive”.

Consider `O=C(N[C@H]1CC[C@H](CC(=O)N2CCCCC2)O[C@@H]1CO)c1cccc(F)c1`, for which the Potency entry was “inactive”.

With `CCc1nnc(SCC(=O)Nc2cc(OC)ccc2OC)nc1CC`, the Potency result was “inactive”.

For `Cc1nn(-c2ccccc2)c(C)c1NC(=O)COc1ccc(Cl)cc1Cl`, the Potency is 2.31 µM (active).

For `CCC1=Nc2cc(C(=O)NCCCN3CCOCC3)ccc2Sc2ccc(Br)cc21`, the Potency result is “inactive”.

As for `COc1cccc(NC(=O)CSC2=Nc3ccccc3C3=NC(CC(=O)NC4CCCCC4)C(=O)N23)c1` (configuration not stated), the Potency entry was “inactive”.

Take `Cc1ccc(-c2noc(CSc3nnc(-c4ccc(Cl)cc4)n3C)n2)cc1`: the Potency result is “inactive”.

For `CCOC(=O)N1CCN(C(=O)COc2ccc(Cl)cc2C)CC1`, the Potency entry was “inactive”.

Turning to `CCCCNS(=O)(=O)CCNCc1ccccc1OC`, the Potency result was “inactive”.

As to `O=C(Nc1ccc(-c2nnc(-c3ccccc3)o2)cc1)C1CCCO1` (configuration not stated), the Potency is 8.2 µM (active).

With `O=C(O)C1CCCN1c1nc(Cl)ccc1[N+](=O)[O-]` (configuration not stated), the Potency entry was “inactive”.

As to `COc1ccccc1CNC(=O)C1CCN(c2nc3ccccc3o2)CC1`, the Potency entry was “inactive”.

Regarding `O=C(O)c1ccccc1-c1cccc2nncn12`, the Potency result was “inactive”.

Turning to `CCN(CC)C(=O)C1CCCN(Cc2cccc(Cl)c2)C1` (configuration not stated), the Potency result is “inactive”.

`Cc1ccc(S(=O)(=O)Oc2ccc(/C=N/NC(=O)c3ccncc3)cc2)cc1`: the Potency result was “inactive”.

In the case of `O=C(NCc1ccc(F)cc1)c1cc(C2CCCCN2C(=O)c2cccs2)on1` (configuration not stated), the Potency entry was “inactive”.

On to `CC(NC(=O)c1ccccc1SCC(=O)N1CCCC1)c1ccccc1` (configuration not stated), for which the Potency entry is “inactive”.

Consider `CC1(C(=O)Nc2cccc3c2CCCC3)CCN1C(=O)CCc1ccc(Cl)cc1Cl` (configuration not stated), for which the Potency entry was “inactive”.

As to `COC(=O)c1ccc2nc(-c3ccc(Cl)cc3)c(Cc3cccc(F)c3)n2c1`, the Potency entry is “inactive”.

With `COc1ccc(-n2c(=O)c3ccccc3n(Cc3ccccc3Cl)c2=O)cc1`, the Potency entry is “inactive”.

As to `CCOC(=O)N(C)c1c(CC)nc2c(OCc3ccccc3C(=O)OC)cccn12`, the Potency entry is “inactive”.

As to `CCCCNC(=O)c1ccccc1NC(=O)c1ccccc1N(C)S(C)(=O)=O`, the Potency is 23.1 µM (active).

With `CN(c1ccccc1)S(=O)(=O)c1cc(C(=O)Nc2nc3ccccc3[nH]2)ccc1Cl`, the Potency was 3.66 µM (active).

As for `O=C(NNC(=O)c1ccc(Cl)nc1)c1ccc(Br)cc1`, the Potency entry was “inactive”.

For `N#Cc1cnn2cc(CCN3CCOCC3)c(-c3ccc(F)cc3)nc12`, the Potency result was “inactive”.

In the case of `Brc1ccccc1C1N=C(c2ccccc2)NO1` (configuration not stated), the Potency entry is “inactive”.

Take `Cc1ccccc1CN1C(=O)CSCC1(C)C(=O)Nc1c(C)cccc1C` (configuration not stated): the Potency result is “inactive”.

For `CCN(CCCNC(=O)c1c(C)oc2ncn(CC(C)C)c(=O)c12)Cc1ccccc1`, the Potency entry is “inactive”.

Regarding `O=C1c2ccccc2C(=O)c2c1cccc2N1CCN(C/C=C/c2ccccc2)CC1`, the Potency entry was “inactive”.

With `CCOC(=O)C1CCCN(C(=O)c2cccc3ccccc23)CC1` (configuration not stated), the Potency entry is “inactive”.
